# From PubChem
# Cav3 T inh: Cav3.2 calcium influx blockers – cell-based, Fluo-4 calcium fluorescence, FDSS, MLSMR library, primary screen; hit rate 4% among 100,000; AID 449739, 2010; Cav3.2-expressing cells; hits give low values; B-score at 10 µM;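 active = single-dose well whose peak fluorescence ratio is a statistical outlier from its plate by either plate-standardised score or position-corrected B-score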
# PLAP activator: PLAP enzyme activators, biochemical, luminescence, HTS; Alkaline phosphatase, placental type (Homo sapiens), P05187; purified PLAP enzyme, luminescent substrate read-out; hits give high values; activation fold at 20 µM; hit rate 1.2% among 96,000; AID 696, 2007; in the data active = activation fold above about 2
# M1 ag: M1 muscarinic receptor agonists, primary screen, CHO-M1 cells, Fluo-4 calcium, agonist mode; AID 626, 2007; B-score at 10 µM; hit rate 3% among 64,000; Fluo-4 calcium fluorescence; hits give high values;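 active = fluorescence rise, raw or as B-score row- and column-corrected plate score, outside the 99.7% band of its plate's samples, either direction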
# M1 antagonist: antagonists of rat M1 muscarinic receptor; CHO-M1 cells, Fluo-4 calcium, ACh EC80 antagonist mode; hits give low values; B-score at 10 µM; hit rate 3.4% among 64,000;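 active = calcium fluorescence response, raw or row-and-column corrected B-score, differing from the plate sample mean either way at a set confidence level, mostly lower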
# Starred values were filed as active, the others as inactive; . = no result shown. Hits are enriched below; roughly 7.6% of the tested compounds scored in any of these assays.
SMILES,Cav3 T inh,PLAP activator,M1 ag,M1 antagonist
CC12CCC(C(=O)N3CCN(c4ccccc4)CC3)(CC1=O)C2(C)C (centres undefined),-0.0023,1.5,-0.45,-0.32
CCOC(=O)c1nnc(-c2cccs2)nc1NC(C)C,-0.0012,0.9,.,.
COc1ccc(OC)c(C(c2nnnn2CCc2ccccc2)N2CCC(C(N)=O)CC2)c1 (centres undefined),0.39,1.5,0.42,-0.05
CCN(CC)S(=O)(=O)c1ccc(NC(=O)COC(=O)c2ccc(Br)o2)cc1,-4.7*,0.8,0.0077,-0.27
COCCSc1ccccc1C(=O)N1CCN(Cc2ccc3c(c2)OCO3)CC1,0.2,1.2,0.62,0
CCNc1nc2nonc2nc1NCC,1.3,1,-0.17,0.023
O=C(Cn1cnc2c(nnn2Cc2ccc(F)cc2)c1=O)NCc1ccco1,-4.2*,.,0.66,-0.21
O=C(COc1ccc(Br)cc1)Nc1ccc([N+](=O)[O-])cn1,0.21,0.9,.,.
COc1cccc(CN2CCN(C(=O)c3ccco3)CC2)c1OC,0.028,.,-0.76,-0.73
O=C(Nc1ccc(O)c(C(=O)O)c1)c1ccc2c(c1)C(=O)N(CC1CCCO1)C2=O (centres undefined),-0.22,1.1,-1.9,-1
CCn1c(CNc2ccc(Cl)cc2)nnc1SCC(=O)OC1CCCCC1,-8.4*,.,.,.
COc1ccc(NC(=O)CSc2nc3ncccc3[nH]2)cc1OC,-0.35,2*,.,.
Cc1ccc(-c2nnc(N3CCN(C(=O)COc4ccccc4)CC3)c3ccccc23)cc1,-7.4*,1.6,.,.
O=C(N/N=C/c1ccco1)/C(=C/c1cccc([N+](=O)[O-])c1)NC(=O)c1ccccc1,0.062,1.6,.,.
CCN(CC)C(=O)CSc1nnc(-c2ccccc2)n1N,0.49,1,1.2,2.4*
O=C(c1ccc(C(=O)N2CCCc3ccccc32)s1)N1CCCc2ccccc21,-7.8*,1.5,.,.
Cc1ccnc(N/C=C(\C#N)c2nc(-c3cccc(Br)c3)cs2)c1,-1.8,0.9,.,.
CC(=O)Oc1ccc2c(=O)c(-c3ccccc3)c(C)oc2c1,-4.5*,.,.,.
Cc1ccccc1S(=O)(=O)Cc1ccc(C(=O)N2CC(C)CC(C)C2)o1 (centres undefined),0.038,1.2,-0.89,0.0081
CC(C)CNC(=O)c1cccc(NC(=O)c2ccc(NC(=O)c3ccco3)cc2)c1,-2.8,0.8,0.6,1.4*
N#C/C(=C/c1ccc(N2CCOCC2)o1)c1ccc(Cl)cc1,.,1.1,.,.
O=C(C1CCC1)N1CCc2cc(S(=O)(=O)NCCN3CCN(c4ccccc4F)CC3)ccc21,-3.2,1.3,7,-2.4
CCCn1c(NCc2c[nH]c3ccccc23)nc2ccccc21,-5.9*,0.7,.,.
CSC1=C(C#N)C(C)CC(=O)N1 (centres undefined),.,.,-0.034,0.00026
COc1ccc(-c2noc(CCC(=O)N3CCN(c4cc(C)ccc4C)CC3)n2)cc1,-6.9*,1.8,0,0.17
SMILES,Cav3 T inh,PLAP activator,M1 ag,M1 antagonist
O=C(CS(=O)(=O)Cc1ccccc1)N1CCN(c2cccc(C(F)(F)F)c2)CC1,-4.3*,0.9,-1.6,-1.5
COc1ccc(-n2c(O)cnc2Nc2nc(C)cc(C)n2)cc1OC,.,2.7*,.,.
COC(=O)CNC(c1ccccc1)c1cc(Br)ccc1NC(=O)OCc1ccccc1 (centres undefined),-9.4*,1.1,.,.
COc1ccccc1N(CCC#N)C(=O)CSc1nc(-c2ccccc2)cn1N,0.57,1,0.3,0.59
CC(=O)N1CCc2cc(S(=O)(=O)NCCC3=CCCCC3)ccc21,.,.,1.9,-0.85
COc1cccc(NC(=O)CN2CCN(S(=O)(=O)c3ccc(C(C)C)cc3)CC2)c1,-7.3*,1.3,-0.84,0.033
CCOC(=O)CSc1nc2c(sc(=S)n2Cc2ccco2)c(=O)n1-c1ccccc1,-3.9*,1.2,1.2,-0.54
CCN1CCN(Cc2ccc(NC(=O)Nc3cccs3)cc2)CC1,0.6,1,0.091,-0.54
COc1ccc(OC)c(NC(=O)CSc2ncnc3c2cnn3-c2ccccc2Cl)c1,-1.9,.,.,.
COc1ccccc1C(CCN(Cc1cccs1)C(C)=O)c1ccco1 (centres undefined),-5*,1.7,-0.88,0.28
CCOC(=O)C1=C(C)N2C(=C(C#N)[C@@H]1c1ccc(C(=O)OC)cc1)SC[C@@]2(O)C(C)(C)C,-5.8*,1.6,-0.57,-0.21
O=C(O)CSC1CC(=O)N(c2ccc(Cl)cc2)C1=O (centres undefined),0.25,0.9,-0.71,-0.37
O=C(CC(c1ccccc1)c1ccccc1)Nc1ncn[nH]1,0.87,2.9*,-0.039,0.24
Cn1c(C(=O)NCCc2c[nH]c3ccccc23)cc2sccc21,-5.3*,0.6,0.0055,-0.0007
N#CC1=C(SCC(N)=O)NC2=C(C(=O)c3ccccc32)C1c1ccc(Cl)cc1 (centres undefined),0.46,1.2,.,.
COc1ccc(S(=O)(=O)N(C)CC(=O)O)c2ccccc12,-0.37,1.1,-0.4,-0.062
COc1ccc(N2CCN(CCCNS(=O)(=O)c3c(C)noc3/C=C/N(C)C)CC2)cc1,-1.8,1.4,0.28,-0.41
Cc1cc(C)nc(NC2=NCC(=O)N2c2ccccc2Br)n1,-0.067,.,0.89,1.1
CC(C)(C)C(=O)CNS(=O)(=O)c1ccc(S(=O)(=O)NC2CCCC2)cc1,0.22,1,0.34,-0.16
CCCCNC(=O)Nc1nnc(-c2ccc(OCC)cc2)o1,-0.88,1.1,.,.
Cc1nnc(N/N=C/c2cc([N+](=O)[O-])c(N3CCC(C)CC3)cc2N2CCC(C)CC2)n1N,-6.7*,1.6,.,.
Oc1ccc(Br)cc1CNn1cnnc1,-3.8*,1,-0.53,-0.11
CC(Sc1nnc(-c2cccs2)n1Cc1ccccc1)C(=O)NCc1ccc2c(c1)OCO2 (centres undefined),-4.4*,1.5,.,.
OCC(CO)(CO)N=Cc1cc(Br)ccc1O,-7.1*,0.7,0.0068,0.63
Cc1cc(C(=O)OCn2nnc3ccccc3c2=O)c(C)n1-c1ccccc1,.,1.7,-0.027,-0.087
SMILES,Cav3 T inh,PLAP activator,M1 ag,M1 antagonist
C/C=C/C=C/C(=O)N1CC[C@]23c4ccccc4N[C@H]4N(C)c5cccc6c5[C@]42CCN([C@H]6C2OC2(C)C)[C@H]13 (some centres undefined),-4.5*,.,.,.
COc1ccc(C2CC(c3ccc(Cl)cc3)Nc3nc(NC(=O)c4ccco4)nn32)cc1 (centres undefined),-3.9*,.,-0.81,0.17
COC(=O)C1=C(COc2ccccc2)NC(=O)NC1c1ccc(Cl)cc1 (centres undefined),-0.55,.,.,.
COc1ccc(-c2nnc(SCc3nnc(-c4ccc(Cl)cc4)o3)n2-c2ccccc2)cc1,-8.4*,1.3,-1.5,-0.0077
CCCCCCNC(=O)Cc1nc2nc(C)cc(C)n2n1,-3.2,1.1,-0.39,0.66
COc1cc(C)c(C(=O)Oc2cc(C)c(C(=O)O)c(O)c2)c(O)c1,-4.8*,.,.,.
Cc1cc(C)nc(Nc2n[nH]c(-c3ccccc3Br)n2)n1,-0.39,1.2,-0.77,-0.21
COc1cccc(N=Nc2c(=O)[nH]n3c(=O)cc(C)[nH]c23)c1,0.95,2*,.,.
NC(=S)N/N=C/c1ccccc1OCc1cccc(Cl)c1,-0.087,1,.,.
CC(C)(C)n1nnnc1CN1CCN(C(c2ccccc2)c2ccccc2)CC1,-5.4*,.,.,.
